Measured values as given in PubChem BioAssay.
Calls of active or inactive are those of the source.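 The calls were made as follows, unless noted: active = inhibition of the reporter signal at or above 50%; inactive = inhibition below 50%.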

Key:
[1] = inhibitors of TNFa-induced NFkB p65 translocation, primary screen, imaging, HUVEC, MLSMR starter and 10KST1 sets (AID 438;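 active = inhibition above 20% together with a positive visual image hit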;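 also: compound added about 3h40 before a 20 min TNFalpha stimulation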;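 as to inhibition: signal is the nuclear over cytoplasmic p65 intensity ratio per well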); details: HUVEC TNFa-induced p65 nuclear translocation; cell count: measured here: nuclei count (cytotoxicity indicator), at 2.08 µM; inhibition: at 2 µM, stronger effect = higher value, 0% TNFa-plus-vehicle, 100% no-TNFa wells
[2] = reduction of polyQ htt aggregates in cells – imaging, exon1htt(103Q)mCFP cells, high-content imaging, primary screen (AID 483;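 active = visual image review flags a hit and inhibition of aggregation exceeds 20%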;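 also: compound exposure lasted 3 days before fixation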;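 as to nuclei count: percent of the per-plate median nuclei count of sample wells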); details: exon1htt(103Q)mCFP cell line, aggregate imaging, at 2 µM; inhibition of aggregation: stronger effect = higher value; nuclei count: measured here: cell count, toxicity
[3] = endothelial E-selectin expression blockers – imaging, HUVEC, immunofluorescence, MLSMR starter and 10KST1 sets, primary screen (AID 487;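 active = visually confirmed hit in the image check and inhibition above 20%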;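 as to inhibition: signal is fraction of cell area covered by stained E-selectin grains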;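 as to nuclei count: 100% = median nuclei count of all wells on the same plate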); details: HUVEC TNFalpha-induced E-selectin immunofluorescence imaging, at 2 µM; inhibition: stronger effect = higher value; nuclei count: measured here: cell number, toxicity
[4] = molecular target: Voltage-gated potassium channel subunit beta-2 (Rattus norvegicus) (UniProt P62483); experiment: inhibitors of rat Kvbeta2 reductase activity – biochemical, NADPH fluorescence, primary screen (AID 622;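 active = fluorescence slope higher than the sample average by over 3 SD, cut at about -0.22 in these data, passing the limit was not always enough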;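 also: slope of raw intensity against log time taken from 70 to 1610 s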); details: recombinant KvBeta, 4-cyanobenzaldehyde reduction, at 10 µM, stronger effect = higher value
Chain of Voltage-gated potassium channel subunit beta-2 (Rattus norvegicus) (P62483 whole entry, looked up): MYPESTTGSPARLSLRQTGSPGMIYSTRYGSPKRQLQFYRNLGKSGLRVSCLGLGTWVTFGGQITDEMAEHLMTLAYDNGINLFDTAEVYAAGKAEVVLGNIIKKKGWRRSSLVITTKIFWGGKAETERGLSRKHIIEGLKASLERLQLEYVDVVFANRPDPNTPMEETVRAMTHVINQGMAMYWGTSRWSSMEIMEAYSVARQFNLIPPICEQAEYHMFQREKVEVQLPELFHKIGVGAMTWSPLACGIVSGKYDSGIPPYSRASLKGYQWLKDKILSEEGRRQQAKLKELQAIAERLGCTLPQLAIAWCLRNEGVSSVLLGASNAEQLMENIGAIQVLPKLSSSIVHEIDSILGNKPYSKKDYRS

[5] = molecular target: Voltage-gated potassium channel subunit beta-2 (Rattus norvegicus) (UniProt P62483); experiment: enhancers of rat Kvbeta2 NADPH turnover – biochemical, NADPH fluorescence, primary screen (AID 623;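 active = NADPH fluorescence slope more negative than the mean of all samples by about 3 SD, 99.7% confidence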;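 also: fluorescence intensity change per second fitted from 20 to 320 s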); details: Recombinant KvBeta, NADPH fluorescence decrease slope, 10 min; at 10 µM; stronger effect = lower value
[6] = molecular target: Alpha-2C adrenergic receptor (Homo sapiens) (UniProt P18825); experiment: compounds altering alpha2C-coupled GIRK flux – cell-based, HEK293 alpha2C/GIRK1/2, thallium flux, primary screen (AID 624;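 active = fluorescence slope after compound addition differing from the mean of all screened samples at 99.7% confidence, in either direction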;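 also: slope of fluorescence ratio to pre-addition baseline per second over 15 to 24 s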); details: thallium flux BTC fluorescence, at 10 µM, actives lie on both sides
Chain of Alpha-2C adrenergic receptor (Homo sapiens) (P18825 whole entry, looked up): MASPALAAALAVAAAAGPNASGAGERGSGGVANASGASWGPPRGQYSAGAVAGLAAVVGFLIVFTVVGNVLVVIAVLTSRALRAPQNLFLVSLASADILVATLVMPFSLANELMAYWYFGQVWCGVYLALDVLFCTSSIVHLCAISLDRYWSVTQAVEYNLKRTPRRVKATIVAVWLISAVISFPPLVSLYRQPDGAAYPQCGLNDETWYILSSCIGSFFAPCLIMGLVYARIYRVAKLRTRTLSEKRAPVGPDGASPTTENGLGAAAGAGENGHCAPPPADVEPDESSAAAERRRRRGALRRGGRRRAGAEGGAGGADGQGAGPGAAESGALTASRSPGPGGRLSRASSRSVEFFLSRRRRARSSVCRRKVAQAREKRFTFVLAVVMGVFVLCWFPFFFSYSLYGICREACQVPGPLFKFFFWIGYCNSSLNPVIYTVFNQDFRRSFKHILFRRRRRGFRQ

[7] = blockers of RIG-like receptor reporter activation – cell-based, Sendai virus stimulus, luciferase, 10K MLSCN set, TLR/RLR signaling modifier project, primary screen (AID 602276;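 active = inhibition at or above 50% at 10 µM; inactive = inhibition below 50%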;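 also: firefly luciferase from ISG56 promoter only with Renilla not read in this screen; 0% = Sendai virus plus DMSO and 100% = medium plus DMSO without virus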); details: HEK293 RL24 IRF3 luciferase reporter, at 10 µM, stronger effect = higher value
[8] = TLR3 IRF3 reporter activation blockers – cell-based, poly I:C stimulus, luciferase, 10K MLSCN set, primary screen (AID 602277); details: HEK293-TLR3 RL24 IRF3 luciferase reporter, at 10 µM, stronger effect = higher value

Compound | cell count [1] | inhibition [1] | inhibition of aggregation [2] | nuclei count [2] [%] | inhibition [3] | nuclei count [3] [%] | fluorescence slope [4] | NADPH fluorescence slope [5] | slope [6] | inhibition [7] | inhibition [8]
CC(C)(C)SCCNC(=O)CN1C(=O)c2ccccc2S1(=O)=O | 625 | -4.2% (inactive) | -13.2% (inactive) | 97.6 | -29.7% (inactive) | 106 | -0.499 (inactive) | -8.2e-06 (inactive) | 0.00704 (inactive) | 3.26% (inactive) | -7.98% (inactive)
CCOC(=O)c1cc2c(=O)n3cccc(C)c3nc2n(CC2CCCO2)c1=NC(C)=O (centres undefined) | 435 | 28.2% (inactive) | -1.4% (inactive) | 117 | -17.2% (inactive) | 114 | -0.295 (inactive) | -2.5e-05 (inactive) | 0.00401 (inactive) | 3.59% (inactive) | 8.19% (inactive)
c1ccc(-c2cc(N3CCCCC3)ncn2)cc1 | 327 | 0.7% (inactive) | -3.9% (inactive) | 101 | -109% (inactive) | 112 | -0.485 (inactive) | -4.6e-05 (inactive) | 0.00423 (inactive) | -37.6% (inactive) | -113% (inactive)
CC(=O)c1cccc(S(=O)(=O)N2CCC(n3nnc4cc(F)ccc43)CC2)c1 | 598 | 2.7% (inactive) | 3.8% (inactive) | 90.5 | -14.7% (inactive) | 93.6 | -0.4 (inactive) | 2.2e-05 (inactive) | 0.00694 (inactive) | -0.237% (inactive) | 31.4% (inactive)
N#Cc1cc2ccccc2nc1SCC(=O)Nc1ccccc1N1CCOCC1 | 448 | 13.7% (inactive) | 8.2% (inactive) | 100 | -12.8% (inactive) | 106 | -0.481 (inactive) | -2.6e-05 (inactive) | 0.00662 (inactive) | 9.6% (inactive) | 9.63% (inactive)
Cc1cc(C)c2c(CC(=O)NCc3ccco3)coc2c1 | 262 | 5.7% (inactive) | 23.9% (inactive) | 74.9 | 34.3% (inactive) | 60.6 | -0.324 (inactive) | 4e-05 (inactive) | 0.00608 (inactive) | 10.9% (inactive) | 21.2% (inactive)
CCC1Oc2ccc(C)cc2N(CC(=O)NCCCN2CCCCC2CC)C1=O (centres undefined) | 651 | -3.9% (inactive) | 26.7% (inactive) | 109 | -34.9% (inactive) | 101 | -0.41 (inactive) | 2.7e-05 (inactive) | 0.0055 (inactive) | 16.8% (inactive) | 38.8% (inactive)
Cc1nnc(SCC(=O)NCCN2C(=O)CSC2=O)s1 | 413 | 2.2% (inactive) | 19.8% (inactive) | 65.4 | -195% (inactive) | 125 | -0.606 (inactive) | -1e-05 (inactive) | 0.00749 (inactive) | 9.12% (inactive) | 19.5% (inactive)
O=C(CSCc1cccs1)N1CCCC1 | 228 | 3.9% (inactive) | -13.9% (inactive) | 95 | 18.9% (inactive) | 87.8 | -0.528 (inactive) | -1.2e-05 (inactive) | 0.00575 (inactive) | -30.1% (inactive) | -81.3% (inactive)
CC1CC(C)CN(Cc2nc3c(c(=O)n(C)c(=O)n3C)n2Cc2ccccc2Cl)C1 (centres undefined) | 705 | -16.8% (inactive) | -2.3% (inactive) | 78 | 37.7% (inactive) | 88 | -0.482 (inactive) | -4.6e-05 (inactive) | 0.00565 (inactive) | -10.4% (inactive) | -1.1% (inactive)
CCSc1nc2c(c(=O)[nH]1)C(c1cccnc1)C(C(=O)OC(C)C)=C(C)N2 (centres undefined) | 500 | 3.8% (inactive) | 19.4% (inactive) | 93.1 | -57.7% (inactive) | 103 | -0.475 (inactive) | -1.6e-05 (inactive) | 0.00631 (inactive) | 1.95% (inactive) | 25.7% (inactive)
Cc1ccc(-n2cnnn2)c2cccnc12 | 658 | -9.3% (inactive) | -7% (inactive) | 104 | -17% (inactive) | 102 | -0.402 (inactive) | -1.4e-05 (inactive) | 0.00333 (inactive) | 5.45% (inactive) | 27.7% (inactive)
COc1ccc(N2CCN(CCCNS(=O)(=O)c3c(C)noc3/C=C/N(C)C)CC2)cc1 | 561 | 8.7% (inactive) | -4.3% (inactive) | 101 | -36.7% (inactive) | 73.9 | -0.54 (inactive) | -6e-05 (inactive) | 0.00583 (inactive) | 3.23% (inactive) | 38.9% (inactive)
O=C1CC(c2ccccc2)n2nc(NC(=O)c3ccccn3)nc2N1 (centres undefined) | 565 | 3.3% (inactive) | -11.8% (inactive) | 108 | 16.2% (inactive) | 106 | -0.605 (inactive) | -3.9e-05 (inactive) | 0.00587 (inactive) | 9.98% (inactive) | 27.1% (inactive)
